Measured values from PubChem BioAssay.

Tests used:
[1] = test system: Human papillomavirus type 1a protein E7 (residues 44-93); test: HPV1a E7 fragment binders on microarrays, primary screen, biochemical, small-molecule microarray, residues 44-93, 635 nm fluorescence (AID 1108); settings: small-molecule microarray binding, fluorescence 635 nm; higher = more signal;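 also: E7 fragment applied at 1 µg/mL in TBST for 1 h at 4 C; score combines spot fluorescence with its signal to noise ratio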
[2] = modulators of HCV replicon luciferase signal, primary screen, HCV replication inhibitor project, Huh7 cells, luciferase reporter (AID 1109); settings: 48 h, higher = more signal;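 also: huh7 hepatoma cells harbouring a luciferase neomycin HCV replicon reporter; luciferase luminescence as measure of HCV replicon replication; test concentration not given here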
[3] = target: Left-right determination factor 2 (Homo sapiens) (UniProt O00292); test: LEFTY2 binders on small-molecule microarrays, primary screen, biochemical, small-molecule microarray, 635 nm fluorescence scan (AID 1110); settings: LEFTY2 binding, higher = more signal
Sequence of Left-right determination factor 2 (Homo sapiens) (O00292 whole entry, looked up): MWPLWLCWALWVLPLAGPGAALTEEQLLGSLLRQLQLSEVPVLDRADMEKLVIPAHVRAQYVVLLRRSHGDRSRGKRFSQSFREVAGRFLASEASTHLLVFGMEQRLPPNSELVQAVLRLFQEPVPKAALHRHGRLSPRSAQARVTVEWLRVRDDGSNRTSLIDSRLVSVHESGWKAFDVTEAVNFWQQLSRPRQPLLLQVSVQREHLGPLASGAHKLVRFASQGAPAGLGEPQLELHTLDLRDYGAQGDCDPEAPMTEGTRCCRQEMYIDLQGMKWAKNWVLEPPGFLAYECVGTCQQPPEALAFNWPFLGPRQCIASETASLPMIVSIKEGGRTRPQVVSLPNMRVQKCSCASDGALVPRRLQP

[4] = target: Calmodulin-1 (Homo sapiens) (UniProt P0DP23); test: CALM1 binders on microarrays, EGTA buffer, profiling panel, biochemical, small-molecule microarray, Cy5-labelled CALM1 (AID 1111); settings: Cy5-CALM1 binding fluorescence, higher = more signal;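 also: labelled calmodulin applied in Tris saline Tween buffer holding calcium plus EGTA and DTT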
[5] = target: Calmodulin-1 (Homo sapiens) (UniProt P0DP23); test: calcium-bound CALM1 binders on microarrays, profiling panel, artefact control for SMM control-protein annotation, biochemical, small-molecule microarray, Cy5-labelled CALM1, plus calcium (AID 1112); settings: Cy5-CALM1 binding fluorescence, higher = more signal;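 also: score merges spot fluorescence with signal to noise from triplicate slides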
[6] = small-molecule microarray binders of probe aWnt5a, primary screen, biochemical, biotinylated probe, 635/667 nm fluorescence (AID 1113); settings: higher = more signal;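 also: score merges 667 nm fluorescence intensity with signal-to-noise per printed feature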
[7] = small-molecule microarray binders of probe aShh, primary screen, biochemical, biotinylated probe, 635/667 nm fluorescence (AID 1114); settings: higher = more signal;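 also: probe is biotin-labelled aShh protein from a stem cell growth factor screen; measures binding of labelled protein to compounds printed on the slide; score merges feature fluorescence at 667 nm with signal-to-noise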
[8] = small-molecule microarray binders of probe aNog, primary screen, biochemical, biotinylated probe, 635/667 nm fluorescence (AID 1115); settings: higher = more signal;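 also: probe is biotinylated aNog protein used at 0.15 µg/mL for 1 h at 4 C; z-score combines 667 nm fluorescence of each spot with its signal to noise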
[9] = target: Torsin-1A-interacting protein 1 (Homo sapiens) (UniProt Q5JTV8); test: LAP1 binders from COS7 cell lysate, primary screen, small-molecule microarray, 635/667 nm fluorescence (AID 1116); settings: COS7-hLAP1 lysate binding, 635 nm fluorescence, higher = more signal
Sequence of Torsin-1A-interacting protein 1 (Homo sapiens) (Q5JTV8 whole entry, looked up): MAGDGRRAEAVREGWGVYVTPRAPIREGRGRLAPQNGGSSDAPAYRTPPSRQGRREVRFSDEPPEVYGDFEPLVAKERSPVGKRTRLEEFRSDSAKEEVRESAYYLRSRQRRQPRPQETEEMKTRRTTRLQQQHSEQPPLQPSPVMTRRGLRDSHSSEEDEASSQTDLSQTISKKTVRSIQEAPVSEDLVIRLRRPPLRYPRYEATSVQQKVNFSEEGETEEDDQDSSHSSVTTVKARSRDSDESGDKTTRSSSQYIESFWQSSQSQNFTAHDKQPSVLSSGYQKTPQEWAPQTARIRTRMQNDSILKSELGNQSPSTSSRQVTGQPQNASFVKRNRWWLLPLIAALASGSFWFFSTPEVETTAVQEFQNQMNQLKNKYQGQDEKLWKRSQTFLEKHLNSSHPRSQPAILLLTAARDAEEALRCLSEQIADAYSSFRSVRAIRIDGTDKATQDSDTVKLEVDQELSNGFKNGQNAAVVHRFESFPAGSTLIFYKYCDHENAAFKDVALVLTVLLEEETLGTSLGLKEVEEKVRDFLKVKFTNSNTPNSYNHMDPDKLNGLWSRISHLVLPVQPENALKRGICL

[10] = target: Alpha-bungarotoxin (Bungarus multicinctus) (UniProt P60615); test: alpha-bungarotoxin binders on microarray, profiling panel, artefact control for SMM control protein annotation, biochemical, small-molecule microarray, Alexa647 label, 635/667 nm fluorescence (AID 1117); settings: alpha-BTX-A647 binding fluorescence, higher = more signal
Sequence of Alpha-bungarotoxin (Bungarus multicinctus) (P60615 whole entry, looked up): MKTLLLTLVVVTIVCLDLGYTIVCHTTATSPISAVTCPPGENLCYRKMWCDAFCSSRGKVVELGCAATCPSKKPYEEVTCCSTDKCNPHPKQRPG

| SMILES | composite z-score [1] | z-score [2] | composite z-score [3] | composite z-score [4] | composite z-score [5] | composite z-score [6] | composite z-score [7] | composite z-score [8] | composite z-score [9] | composite z-score [10] |
| --- | --- | --- | --- | --- | --- | --- | --- | --- | --- | --- |
| C=CC[C@@H]1C=C[C@H](ON=C2[C@H]3CCn4c(=O)n(-c5ccccc5)c(=O)n4[C@H]3[C@H](O)[C@@H]3O[C@H]23)[C@@H](CO)O1 | -0.268 | -3.56 | 0.402 | 0.991 | -0.0461 | -0.147 | -0.0752 | -0.534 | 0.16 | 0.744 |
| COC(=O)CC=C[C@@H](C)[C@@H](C=NOC[C@H]1O[C@H](c2ccccc2)C=C[C@@H]1Oc1ccc(OC)cc1)NS(=O)(=O)c1ccc(C)cc1 | -1.1 | -0.787 | -0.233 | -1.07 | -0.467 | -0.147 | -0.112 | -0.181 | -0.306 | -0.183 |
| COC(=O)C1=C(C)N(Cc2ccccc2)[C@]23O[C@](C(=O)OC)(C(=O)N2[C@@H]1c1ccccc1)C(C(=O)OC)=C3C(=O)OC | 1.3 | -2.76 | 0.88 | -0.328 | -1.19 | -0.0346 | -0.138 | 0.229 | 0.569 | -0.129 |
| COC(=O)[C@@H]1CC[C@H](C)[C@@H](c2ccc(C)cc2)N1C(=O)c1ccc(C=NO[C@H](C)c2cn([C@H](CO)Cc3ccccc3)nn2)cc1 | 0.671 | -2.17 | 0.776 | 3.17 | -0.139 | -0.124 | 0.191 | -0.0318 | 0.462 | 0.0997 |
| CO[C@@H]1COC(=O)[C@@H](C)NC(=O)CC=C[C@@H](C)[C@H](NS(=O)(=O)c2ccc(C)cc2)COC(=O)[C@H](C)NC(=O)CC=C[C@H]1C | -0.0926 | 0.0975 | 0.765 | -1.74 | -1.94 | -0.0045 | -0.0709 | -0.433 | 0.392 | -0.744 |
| CC(CCN1CCCCc2nc(C)c(C)cc21)=NOC[C@@H](O)COCc1ccco1 | -1.68 | 0.0716 | 1.61 | -1.34 | -1.81 | -0.129 | 0.0121 | -0.911 | 0.43 | -0.527 |
| CC(C)C[C@H](NC(=O)CCC1CC(OC(=O)NCc2cccc3ccccc23)CC2(CCCC(COC(=O)NCc3ccccc3)O2)O1)C(=O)NCC(c1ccccc1)c1ccccc1 (stereo not given in full) | 1.28 | -1.27 | 0.913 | 0.0799 | -0.202 | -0.0825 | 0.0611 | -0.0863 | 0.508 | -0.157 |
| CC(C)CON=C1C[C@@H](O)[C@@H](O)[C@@H]2[C@@H]3C(=O)N(c4cccc(Oc5ccccc5)c4)C(=O)[C@@H]3CC[C@@H]12 | 1.35 | 0.251 | 0.374 | 1.05 | -0.426 | 0.0215 | -0.221 | -0.158 | 1.06 | 0.538 |
| CC(C)=CCCC(C)=CCON=C1C[C@@H](O)[C@@H](O)[C@@H]2[C@@H]3C(=O)N(C4CCCCC4)C(=O)[C@@H]3CC[C@@H]12 | 0.0997 | -0.471 | 0.464 | -0.403 | -1.15 | -0.128 | -0.209 | -0.261 | 0.259 | -0.0585 |
| COC(=O)CC=C[C@@H](C)[C@@H](C=NO[C@@H](C)c1cn([C@H](CO)Cc2ccccc2)nn1)OC | 0.939 | 0.0629 | 0.499 | -1.04 | -1.48 | -0.0944 | -0.138 | 0.15 | -0.0644 | -0.027 |
| CC(CCC(=O)OC[C@H]1O[C@H](C#Cc2ccccc2)C=C[C@@H]1Oc1ccc(C)cc1)=NO[C@H](C)c1cn([C@H](CO)Cc2ccccc2)nn1 | 0.53 | -1.57 | 0.423 | 0.0827 | -0.0351 | -0.0924 | -0.138 | 0.0169 | -0.166 | -0.0686 |
| COc1cccc([C@H]2Oc3ccc(OC)cc3C(=NO[C@@H](C)c3cn([C@H](CO)Cc4ccccc4)nn3)[C@@H]2O)c1 | -0.429 | -0.727 | -0.36 | 0.465 | -0.0011 | -0.0836 | 0.0121 | 0.0918 | -0.0881 | -0.417 |
| COc1cccc([C@H]2Oc3ccc(OC)cc3C(=NOC[C@@H](O)[C@H]3O[C@@H]4OC(C)(C)O[C@@H]4[C@H]3O)[C@@H]2O)c1 | 0.0743 | 4.33 | 0.583 | -0.284 | -0.273 | -0.139 | -0.304 | -0.409 | 0.64 | -0.106 |
| Cc1cc2c(nc1C)CCCN2CC(O)CN1CCCc2nc(C)c(C)cc21 | 0.142 | -0.107 | 0.368 | 0.239 | -0.322 | 0.308 | 0.699 | 0.568 | 3.26 | 1.42 |
| CO[C@H]1COC(=O)[C@@H](C)COC(=O)[C@H](C)NC(=O)CC=C[C@H]1C | -0.328 | -0.399 | 1.28 | -0.451 | -1.98 | -0.178 | -0.243 | -0.379 | -0.15 | -0.354 |
| C#CCCCON=C1C[C@@H](O)[C@@H](O)[C@@H]2[C@@H]3C(=O)N(c4cccc(Oc5ccccc5)c4)C(=O)[C@@H]3CC[C@H]12 | -0.578 | 0.18 | -0.914 | -0.423 | 0.361 | -0.172 | -0.138 | -0.237 | 0.441 | -0.702 |

| SMILES | composite z-score [1] | z-score [2] | composite z-score [3] | composite z-score [4] | composite z-score [5] | composite z-score [6] | composite z-score [7] | composite z-score [8] | composite z-score [9] | composite z-score [10] |
| --- | --- | --- | --- | --- | --- | --- | --- | --- | --- | --- |
| O=C(NN=C1C[C@@H](O)[C@@H](O)[C@@H]2[C@@H]3C(=O)N(C[C@@H]4CCCO4)C(=O)[C@@H]3CC[C@H]12)OCc1ccccc1 | -0.453 | 1.16 | -0.156 | 0.0715 | 0.226 | 0.0377 | -0.0146 | 0.154 | 0.349 | 0.275 |
| CCOC(=O)[C@H](CC(C)C)NC(=O)CCC1CC(OC(=O)NCc2ccc3c(c2)OCO3)CC2(CCCC(COC(=O)NCCCN3CCCC3=O)O2)O1 (stereo not given in full) | 1.26 | -0.584 | 0.563 | 0.542 | -0.348 | -0.0519 | -0.0073 | -0.158 | 0.0469 | 0.758 |
| CO[C@H]1COC(=O)[C@H](C)NC(=O)CC=C[C@@H](C)[C@H](OC)COC(=O)[C@@H](OCc2ccccc2)C=C[C@@H]1C | -0.112 | -0.339 | 0.591 | -0.306 | -1.32 | -0.233 | -0.279 | 0.0021 | 0.129 | -0.233 |
| C=CC[C@@H]1C=C[C@H](ON=C[C@@H](C)[C@H](OCc2ccccc2)C(C)C)[C@@H](CO)O1 | 0.0248 | -2.12 | -0.0977 | -1.07 | -0.0781 | -0.101 | -0.186 | -0.4 | -0.159 | -0.901 |
| CC(C)(C)N1C(=O)[C@H]2[C@H]3[C@H](O)[C@H](O)CC(=O)[C@H]3CC[C@H]2C1=O | 0.487 | -0.041 | 0.473 | 0.133 | -0.816 | 0.0267 | -0.186 | -0.0996 | 0.274 | 0.642 |
| COc1cccc([C@H]2Oc3ccc(OC)cc3C(=NOC(C)CN3CCCCc4nc(C)c(C)cc43)[C@@H]2O)c1 (stereo not given in full) | -0.168 | -2.48 | 0.321 | 0.147 | -0.861 | -0.148 | 0.151 | -0.219 | 0.29 | 0.385 |
| CC(CCN1CCc2nc(-c3ccccc3)c(-c3ccccc3)cc2C1)=NOC[C@@H](O)[C@H]1O[C@@H]2OC(C)(C)O[C@@H]2[C@H]1O | 1.12 | -2.73 | 0.642 | 0.12 | -0.233 | -0.139 | -0.0709 | -0.353 | 0.825 | 0.673 |
| CCOC(=O)[C@H](Cc1ccccc1)NC(=O)CCC1CC(OC(=O)NCc2cccc3ccccc23)CC2(CCCC(COC(=O)NCCC(C)C)O2)O1 (stereo not given in full) | -2.01 | -0.134 | 0.215 | 0.56 | -0.29 | -0.13 | 0.0141 | -0.372 | -0.0831 | 1.09 |
| CC(CCN1CCCCc2nc(C)c(C)cc21)=NOC[C@@H](C)[C@H](OCc1ccccc1)C(C)C | -0.824 | -0.876 | -1.47 | -1.74 | -1.8 | -0.335 | -0.428 | -0.803 | -1.07 | -2.21 |
| CCO[C@H](c1cc(OC)cc([N+](=O)[O-])c1OC)[C@H](C)C=CCC(=O)OC | -0.679 | 0.265 | 0.46 | -0.432 | -1.36 | -0.248 | -0.214 | -0.0278 | 0.11 | -0.0356 |
| CON=C1[C@H]2CCn3c(=O)n(-c4ccccc4)c(=O)n3[C@H]2[C@H](O)[C@@H]2O[C@H]12 | 0.548 | -2.1 | 0.661 | -0.345 | -0.536 | -0.0445 | -0.138 | -0.158 | -0.501 | 0.269 |
| COc1ccc(O[C@H]2C=C[C@@H](c3ccccc3)O[C@@H]2COC(=O)CCC(C)=NOC(C)CN2CCCc3nc(C)c(C)cc32)cc1 (stereo not given in full) | 1.31 | -1.81 | 0.646 | 0.0727 | -0.384 | -0.124 | 0.0278 | 0.109 | 0.4 | 0.463 |
| COC(=O)CC=C[C@@H](C)[C@@H](C=NOCC[C@@H]1C=C[C@H](OC(C)=O)[C@@H](COC(C)=O)O1)NS(=O)(=O)c1ccc(C)cc1 | -0.0642 | -1.45 | 0.851 | -0.879 | -1.47 | -0.0519 | 0.0141 | -0.429 | 0.164 | -0.0729 |
| C#CCCCON=C1C[C@@H](O)[C@@H](O)[C@@H]2[C@@H]3C(=O)N(C(C)(C)C)C(=O)[C@@H]3CC[C@@H]12 | 0.0592 | 1.17 | -0.442 | -0.389 | -0.165 | -0.0721 | -0.338 | 0.305 | 0.805 | 0.323 |
| CC(C)CON=C1[C@H]2CCn3c(=O)n(Cc4cc5c(cc4Cl)OCO5)c(=O)n3[C@H]2[C@H](O)[C@@H]2O[C@H]12 | 0.271 | 0.0671 | 0.389 | -0.0844 | -0.635 | -0.0758 | 0.0815 | -0.329 | 0.38 | 0.351 |
